An excerpt weighted towards active compounds, which were near 1.9% of everything screened.
PERK inhibitor: block of dimerizer-induced PERK translation repression, primary screen, PERK inhibitor project, CHO PERK-DD cells, SEAP luminescence, HTS; CHO PERK-DD fusion, SEAP luminescence translation reporter; inhibition, % at 5.6 µM; actives 0.17% (n = 220,000); AID 1416, 2008;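 active means inhibition above the mean inhibition of all tested compounds plus 3 SD, set separately per screening campaign, cut at about 2.9% in these data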;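 further: PERK kinase domain activated by AP20187 dimerizer at 100 nM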
GRK2 aptamer HTS: compounds blocking aptamer binding on GRK2 – biochemical, human GRK2, bead flow cytometry, HTS, primary screen; Beta-adrenergic receptor kinase 1 (Homo sapiens), P25098; actives 0.59% (n = 330,000); inhibition of aptamer binding, % at 10 µM; FAM-aptamer displacement from GRK2; AID 488847, 2010;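 active means inhibition of aptamer binding above 40%, roughly 3 SD of noise, on plates passing a quality check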;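 further: median bead fluorescence of bound FAM aptamer so fluorescent compounds give negative values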
eIF4H FP inh: human eIF4H binding inhibitors, primary screen, translation initiation inhibitor project, biochemical, uHTS, fluorescence polarization | actives 0.94% (n = 290,000) | inhibition, % at 35 µM | eIF4H fluorescence polarization binding assay;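 further: calls also rest on retests at 20 µM and on dose response follow-up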
PABP polyA inh: PABP poly(A) RNA binding inhibitors, primary screen, biochemical, fluorescence polarization, uHTS | inhibition, % at 35 µM | actives 1% (n = 290,000) | Polyadenylate-binding protein 1 (Homo sapiens), P11940 | AID 2014, 2009;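 further: calls also rest on retests at 20 µM and on dose response follow-up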
PABP1 MLLE inh: inhibitors of PABP1 MLLE–PAM2 peptide binding, primary screen, biochemical, fluorescence polarization, FITC-PAM2, GST-MLLE; Polyadenylate-binding protein 1 (Homo sapiens), P11940; inhibition, % at 20 µM; actives 0.36% (n = 360,000); in the data active means inhibition above about 35%, passing the limit was not always enough
Of the large screens only hits and unclear results are named; the others gave an inactive call. Unless noted, how the calls were made is not given here.

Cc1cc(-c2ccc(N=Nc3c(S(=O)(=O)O)cc4cc(S(=O)(=O)O)cc(N)c4c3O)c(C)c2)ccc1N=Nc1c(S(=O)(=O)O)cc2cc(S(=O)(=O)O)cc(N)c2c1O	GRK2 aptamer HTS 98 (no result: PERK inhibitor, eIF4H FP inh, PABP polyA inh, PABP1 MLLE inh)
CCc1ccc(N2CC(C(=O)OCc3nc4ccsc4c(=O)[nH]3)CC2=O)cc1 (stereo not given)	none (no result: PERK inhibitor, eIF4H FP inh, PABP polyA inh)
Nc1ccc(O)cc1C(=O)OCC(=O)C12CC3CC(CC(C3)C1)C2	eIF4H FP inh 68.2, PABP polyA inh 51.7
Cn1cc(Cl)c(-c2n[nH]c(=S)n2-c2ccccc2)n1	PERK inhibitor 3.3
COc1ccc(S(=O)(=O)Nc2ccc(O)c3ccccc23)cc1	PABP1 MLLE inh 38
CC(C)CN1CCN(Cc2nc3ccccc3s2)CC1CCO (stereo not given)	none
